From the supplement of paper PMC13380429

System: Vero E6 infected with SARS-CoV-2
Assay: inhibition of SARS-CoV-2 cytopathic effect; higher = more antiviral protection, active = above 15
Conditions: 48 h

Measured: inhibition of SARS-CoV-2 cytopathic effect

Cc1nc2sccn2c(=O)c1CCN1CCC(=C(c2ccccc2)c2ccc(F)cc2)CC1
inactive: 1 nM 1.18% | 8.33 nM -2.89% | 100 nM 0.46% | 833.33 nM 2.57% | 10000 nM 1.02%

Cc1ccccc1C(OCCN(C)C)c1ccccc1 (stereo not given) [orphenadrine]
inactive: 1 nM 0.59% | 8.33 nM 0.5% | 100 nM -0.66% | 833.33 nM 1.65% | 10000 nM -0.73%

CC(N)CCCC(C)(C)O (stereo not given) [heptaminol]
inactive: 1 nM 0.22% | 8.33 nM 3.55% | 100 nM 2.95% | 833.33 nM -3.4% | 10000 nM 0.76%

COC1CCN(C(=O)c2cc(Cc3n[nH]c(=O)c4ccccc34)ccc2F)CC1
inactive: 1 nM -0.72% | 8.33 nM 7.33% | 100 nM 4.58% | 833.33 nM 3.41% | 10000 nM 4.58%

Nc1cc(C(F)(F)F)c(-c2nc(N3CCOCC3)nc(N3CCOCC3)n2)cn1
inactive: 1 nM -0.85% | 8.33 nM 5.6% | 100 nM 1.97% | 833.33 nM 1.89% | 10000 nM -3.26%

O=C(O)c1ccc(-n2nc(-c3ccccc3O)nc2-c2ccccc2O)cc1 [deferasirox]
inactive: 1 nM -0.67% | 8.33 nM -4.22% | 100 nM -1.32% | 833.33 nM -1.58% | 10000 nM 0.43%

CC(C)C[C@H](NC(=O)CNC(=O)c1cc(Cl)ccc1Cl)B1OC(=O)C(CC(=O)O)(CC(=O)O)O1
inactive: 1 nM -0.89% | 8.33 nM 1.36%
active: 100 nM 21.2% | 833.33 nM 34.2% | 10000 nM 18.7%

CN1CCN(C2=Cc3ccccc3Oc3ccc(Cl)cc32)CC1
inactive: 1 nM 1.06% | 8.33 nM 0.31% | 100 nM -0.45% | 833.33 nM -1.6% | 10000 nM -1.46%

Cc1ccc(NC(=O)c2ccc(CN3CCN(C)CC3)cc2)cc1Nc1nccc(-c2cccnc2)n1 [imatinib]
inactive: 1 nM 2.28% | 8.33 nM 1.75% | 100 nM 5.42% | 833.33 nM 7.15%
active: 10000 nM 20.1%

Nc1nc(N)c2nc(-c3cccc(O)c3)cnc2n1
inactive: 1 nM -0.93% | 8.33 nM -0.26% | 100 nM 0.04% | 833.33 nM -0.48% | 10000 nM -1.39%

O=C1CN2Cc3c(ccc(Cl)c3Cl)N=C2N1 [anagrelide]
inactive: 1 nM 0.79% | 8.33 nM -0.94% | 100 nM -1.24% | 833.33 nM -0.35% | 10000 nM 0.92%

CN(C)CCOC1=Cc2ccccc2Sc2ccc(Cl)cc21 [zotepine]
inactive: 1 nM 3.4% | 8.33 nM 2.96% | 100 nM 4.34% | 833.33 nM 0.16% | 10000 nM -3.52%

O=C(Nc1cccnc1)c1cc(-c2ccnc(F)c2)ccc1OCc1ccccc1
inactive: 1 nM 2.42% | 8.33 nM -0.98% | 100 nM 4.16% | 833.33 nM 4.08% | 10000 nM 3.44%

O=C(c1ccc(F)c(F)c1Nc1ccc(I)cc1F)N1CC(O)([C@@H]2CCCCN2)C1 [cobimetinib]
inactive: 1 nM -0.38% | 8.33 nM -3.42% | 100 nM -9.73% | 833.33 nM -11.8% | 10000 nM -12.2%

CC1=NN(c2ccc(C)c(C)c2)C(=O)/C1=N\Nc1cccc(-c2cccc(C(=O)O)c2)c1O [eltrombopag]
inactive: 1 nM 2.51% | 8.33 nM 2.25% | 100 nM 2.06% | 833.33 nM 0.59% | 10000 nM 0.99%

CCN(CC)CCNC(=O)c1ccc(N)cc1 [procainamide]
inactive: 1 nM -2.56% | 8.33 nM 0.24% | 100 nM -0.04% | 833.33 nM -1.26% | 10000 nM 0.87%

COC(=O)C1=C(C)NC(C)=C(C(=O)OCCCN2CCC(c3ccccc3)(c3ccccc3)CC2)[C@@H]1c1cccc([N+](=O)[O-])c1 [dexniguldipine]
inactive: 1 nM 1.4% | 8.33 nM 0.16% | 100 nM 2.09% | 833.33 nM -3.36% | 10000 nM -4.64%

O=C(CCCCCCCn1cc(-c2cccnc2)nn1)Nc1ccccc1-c1ccccc1
inactive: 1 nM 0.38% | 8.33 nM -1.7% | 100 nM -14.1% | 833.33 nM -14.7% | 10000 nM -12.8%

CNCCC(Oc1ccc(C(F)(F)F)cc1)c1ccccc1 (stereo not given) [fluoxetine]
inactive: 1 nM -10.3% | 8.33 nM 0.27% | 100 nM -2.53% | 833.33 nM -3.36% | 10000 nM -9.56%

CC1(C)CC(=O)c2c(C(F)(F)F)nn(-c3ccc(C(N)=O)c(N[C@H]4CC[C@H](O)CC4)c3)c2C1
inactive: 1 nM 1.9% | 8.33 nM 1.97% | 100 nM -3.3% | 833.33 nM -1.33% | 10000 nM -0.66%

O=C(OOC(=O)c1ccccc1)c1ccccc1 [benzoyl-peroxide]
inactive: 1 nM 2.98% | 8.33 nM 2.38% | 100 nM -1.92% | 833.33 nM -1.86% | 10000 nM -0.05%

CN(c1ncccc1CNc1nc(Nc2ccc3c(c2)CC(=O)N3)ncc1C(F)(F)F)S(C)(=O)=O
inactive: 1 nM 0.16% | 8.33 nM 0.22% | 100 nM -1.3% | 833.33 nM -2.48% | 10000 nM -3.05%

CN1CCCC(n2nc(Cc3ccc(Cl)cc3)c3ccccc3c2=O)CC1 (stereo not given) [azelastine]
inactive: 1 nM -1.24% | 8.33 nM -0.03% | 100 nM -3.43% | 833.33 nM -2.95% | 10000 nM -3.03%

CC(O)(P(=O)(O)O)P(=O)(O)O [etidronic-acid]
inactive: 1 nM 0.67% | 8.33 nM -1.84% | 100 nM -1.2% | 833.33 nM 0.77% | 10000 nM 0.13%

O=C(Nc1ccc(F)cc1)N1CCc2ccccc2[C@@H]1c1ccc(C(F)(F)F)cc1
inactive: 1 nM 0.09% | 8.33 nM -1.41% | 100 nM -0.59% | 833.33 nM -1.97% | 10000 nM -1.53%

C[C@]12CC[C@@H]3c4ccc(OC(=O)N(CCCl)CCCl)cc4CC[C@H]3[C@@H]1CC[C@@H]2OP(=O)(O)O [estramustine-phosphate]
inactive: 1 nM -1.79% | 8.33 nM 0.03% | 100 nM -0.34% | 833.33 nM -1.57% | 10000 nM -2.26%

O=C(/C=C\n1cnc(-c2cc(C(F)(F)F)cc(C(F)(F)F)c2)n1)N1CC(F)(F)C1
inactive: 1 nM 2.37% | 8.33 nM -1.09% | 100 nM -2.84% | 833.33 nM -7.74% | 10000 nM -16.6%
